The record followed here is PubChem BioAssay (EPA / NIEHS).

In assay [1] the target is zebrafish Thyroid Hormone Receptor alpha (TRa), thraa (gene 30670) (UniProt Q98867). In words: ATG_zfTRa_XSP1: Attagene TRANS-FACTORIAL Multi-Species (XSP1) HepG2 Assay for zebrafish Thyroid Hormone Receptor alpha (TRa) (AID 2283807). Put shortly:
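HepG2 cells transiently transfected with GAL4-UAS reporter units including a zebrafish TRa–Gal4 chimera, dosed 24 h with 3 nM 6-alpha-fluorotestosterone present. Reporter mRNA quantified by RT-PCR and capillary electrophoresis; gain versus DMSO.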

The target of assay [2] is human Thyroid hormone Receptor beta (TRb), THRB (gene 7068) (UniProt P10828). In words: ATG_hTRb_XSP1: Attagene TRANS-FACTORIAL Multi-Species (XSP1) HepG2 Assay for human Thyroid hormone Receptor beta (TRb) (AID 2283808). In short, it runs like this: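 HepG2 cells transiently transfected with reporter units driving GAL4-UAS reporters for chimeric NR-Gal4 proteins; 24 h chemical exposure with 3 nM 6-alpha-fluorotestosterone present. Reporter mRNA quantified by RT-PCR and capillary electrophoresis, gain of signal versus DMSO.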

For assay [3], the target named is zebrafish Thyroid Hormone Receptor beta (TRb), thrb (gene 30607) (UniProt Q9PVE4). The assay is described as follows: ATG_zfTRb_XSP1: Attagene TRANS-FACTORIAL Multi-Species (XSP1) HepG2 Assay for zebrafish Thyroid Hormone Receptor beta (TRb) (AID 2283809). Put shortly: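 HepG2 cells transiently transfected with multiplexed GAL4-UAS reporter units expressing chimeric zebrafish TRb–Gal4. Dosed 24 h with 3 nM 6-alpha-fluorotestosterone present; reporter mRNA measured by RT-PCR, HpaI digestion and capillary electrophoresis; gain of signal versus DMSO.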

Assay [4] can be described thus: ATG_XTT_Cytotoxicity_XSP1: Cytotoxicity Assessment in the Attagene TRANS-FACTORIAL Multi-Species (XSP1) HepG2 Assay (AID 2283810). In short, it runs like this: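 XTT viability readout taken at 24 hours post-dosing in HepG2 liver cells co-treated with 3 nM 6-alpha-fluorotestosterone. Signal loss relative to DMSO controls reflects cytotoxicity.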
Assay [5] in a line: ATG_M_06_XSP2: Attagene TRANS-FACTORIAL Multi-Species (XSP2) HepG2 Assay for M06 Transcription Factor (Internal Marker) (AID 2283811).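 Further: hits are increases in signal above the DMSO baseline.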 Put shortly:
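HepG2 cells transiently transfected with GAL4-UAS multiple reporter units, medium containing 3 nM 6-alpha-fluorotestosterone and 1.5 nM norgestrel; reporter mRNA measured 24 hours post-dosing by RT-PCR and capillary electrophoresis. Internal background marker, gain of signal vs DMSO.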

For assay [6], the system named is turtle Estrogen Receptor (ERa), gene 101933533. The assay is described as follows: ATG_trERa_XSP2: Attagene TRANS-FACTORIAL Multi-Species (XSP2) HepG2 Assay for turtle Estrogen Receptor (ERa) (AID 2283812).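 Further: human HepG2 liver cells transiently expressing turtle ERa-Gal4 chimeric receptor; actives raise reporter signal above DMSO so AC50 reflects agonist activity.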 Put shortly: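 HepG2 cells transiently transfected with GAL4-UAS reporter units expressing turtle ERa-Gal4 chimera. Reporter mRNA measured after 24 h dosing by RT-PCR, fluorescent labelling and capillary electrophoresis; gain of signal fitted versus DMSO.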

Assay [7] concerns the target Estrogen receptor beta (Homo sapiens) (UniProt Q92731). In words: ATG_hERb_XSP2: Attagene TRANS-FACTORIAL Multi-Species (XSP2) HepG2 Assay for human Estrogen Receptor (ERb) (AID 2283813).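 Further: actives raise reporter mRNA above DMSO so AC50 reflects agonist induction.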 Put shortly:
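HepG2 cells transiently transfected with GAL4-UAS reporter units and chimeric human ERb-Gal4, 24 h exposure. Reporter mRNA quantified by RT-PCR with FAM labelling, HpaI digestion and capillary electrophoresis; gain of signal versus DMSO.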

Assay [8] concerns the target zebrafish Estrogen Receptor (ER1), esr1 (gene 259252) (UniProt P57717). In words: ATG_zfER1_XSP2: Attagene TRANS-FACTORIAL Multi-Species (XSP2) HepG2 Assay for zebrafish Estrogen Receptor (ER1) (AID 2283816). Put shortly: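 HepG2 cells transiently transfected with a GAL4-UAS reporter and a chimeric zebrafish ER1-Gal4 construct, dosed 24 h. Reporter mRNA quantified by RT-PCR, labelling, HpaI digestion and capillary electrophoresis, relative to DMSO.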

Assay [9] deals with GAL4 Transcription Factor (Internal Marker), GAL4 (gene 855828) (UniProt P04386). In words: ATG_GAL4_XSP2: Attagene TRANS-FACTORIAL Multi-Species (XSP2) HepG2 Assay for GAL4 Transcription Factor (Internal Marker) (AID 2283814).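 Further: GAL4 reporter mRNA background control in MRTU transfected cells not a receptor target.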 In short, it runs like this: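 HepG2 cells transiently transfected with GAL4-UAS reporter units, stimulated with 3 nM 6-alpha-fluorotestosterone plus 1.5 nM norgestrel, dosed 24 h. Reporter mRNA by RT-PCR/capillary electrophoresis; gain-of-signal fit versus DMSO, background control.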

The test system of assay [10] is turtle Androgen Receptor (AR), gene 101947425. In words: ATG_trAR_XSP2: Attagene TRANS-FACTORIAL Multi-Species (XSP2) HepG2 Assay for turtle Androgen Receptor (AR) (AID 2283815). In short, it runs like this: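 HepG2 cells transiently transfected with GAL4-UAS reporter units for chimeric NR-Gal4 receptors; 24 h dosing in presence of 3 nM 6-alpha-fluorotestosterone and 1.5 nM norgestrel. Reporter mRNA by RT-PCR and capillary electrophoresis, gain of signal versus DMSO.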

Inconclusive results are not listed. Active and inactive are the calls of the source. How the source made its calls: active means hit-call score of the fitted dose curve at least 0.9, where 1 is the maximum; inconclusive means response in the unintended direction; inactive means score below 0.9.

Sequence of zebrafish Thyroid Hormone Receptor beta (TRb), thrb (gene 30607) (Q9PVE4 whole entry, looked up, the tested form may be a part): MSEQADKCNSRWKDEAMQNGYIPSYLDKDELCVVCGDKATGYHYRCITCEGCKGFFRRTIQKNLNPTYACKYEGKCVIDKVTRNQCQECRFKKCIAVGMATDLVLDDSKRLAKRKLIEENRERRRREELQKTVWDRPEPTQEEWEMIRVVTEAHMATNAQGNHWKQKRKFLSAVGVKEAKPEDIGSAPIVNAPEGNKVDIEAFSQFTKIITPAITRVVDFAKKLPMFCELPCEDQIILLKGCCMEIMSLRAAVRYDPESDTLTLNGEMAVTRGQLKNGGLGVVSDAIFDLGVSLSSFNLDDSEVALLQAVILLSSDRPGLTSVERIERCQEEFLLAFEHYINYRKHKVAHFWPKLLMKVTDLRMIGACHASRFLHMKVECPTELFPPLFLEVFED
Sequence of human Thyroid hormone Receptor beta (TRb), THRB (gene 7068) (P10828 whole entry, looked up, the tested form may be a part): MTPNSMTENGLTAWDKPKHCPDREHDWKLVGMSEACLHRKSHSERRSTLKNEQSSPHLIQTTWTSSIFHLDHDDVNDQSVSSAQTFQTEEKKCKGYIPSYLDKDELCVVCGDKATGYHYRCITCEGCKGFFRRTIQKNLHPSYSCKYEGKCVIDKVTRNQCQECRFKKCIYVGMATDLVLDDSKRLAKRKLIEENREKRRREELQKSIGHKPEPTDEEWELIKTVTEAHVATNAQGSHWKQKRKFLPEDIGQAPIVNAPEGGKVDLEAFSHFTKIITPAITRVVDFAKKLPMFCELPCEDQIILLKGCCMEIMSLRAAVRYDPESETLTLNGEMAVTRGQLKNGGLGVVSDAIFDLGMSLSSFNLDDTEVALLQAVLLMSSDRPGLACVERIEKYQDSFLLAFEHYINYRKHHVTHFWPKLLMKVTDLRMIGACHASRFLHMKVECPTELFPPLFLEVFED
Sequence of zebrafish Thyroid Hormone Receptor alpha (TRa), thraa (gene 30670) (Q98867 whole entry, looked up, the tested form may be a part): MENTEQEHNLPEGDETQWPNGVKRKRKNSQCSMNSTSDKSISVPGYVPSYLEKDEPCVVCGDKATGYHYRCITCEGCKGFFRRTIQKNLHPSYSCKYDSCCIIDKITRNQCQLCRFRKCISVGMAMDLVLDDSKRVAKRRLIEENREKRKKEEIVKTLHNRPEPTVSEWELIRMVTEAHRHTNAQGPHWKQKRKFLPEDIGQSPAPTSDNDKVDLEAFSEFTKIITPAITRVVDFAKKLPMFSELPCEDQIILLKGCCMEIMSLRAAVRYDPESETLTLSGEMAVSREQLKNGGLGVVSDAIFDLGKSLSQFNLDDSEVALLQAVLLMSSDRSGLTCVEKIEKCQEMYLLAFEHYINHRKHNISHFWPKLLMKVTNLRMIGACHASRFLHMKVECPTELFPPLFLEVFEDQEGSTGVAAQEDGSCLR
Sequence of Estrogen receptor beta (Homo sapiens) (Q92731 whole entry, looked up, the tested form may be a part): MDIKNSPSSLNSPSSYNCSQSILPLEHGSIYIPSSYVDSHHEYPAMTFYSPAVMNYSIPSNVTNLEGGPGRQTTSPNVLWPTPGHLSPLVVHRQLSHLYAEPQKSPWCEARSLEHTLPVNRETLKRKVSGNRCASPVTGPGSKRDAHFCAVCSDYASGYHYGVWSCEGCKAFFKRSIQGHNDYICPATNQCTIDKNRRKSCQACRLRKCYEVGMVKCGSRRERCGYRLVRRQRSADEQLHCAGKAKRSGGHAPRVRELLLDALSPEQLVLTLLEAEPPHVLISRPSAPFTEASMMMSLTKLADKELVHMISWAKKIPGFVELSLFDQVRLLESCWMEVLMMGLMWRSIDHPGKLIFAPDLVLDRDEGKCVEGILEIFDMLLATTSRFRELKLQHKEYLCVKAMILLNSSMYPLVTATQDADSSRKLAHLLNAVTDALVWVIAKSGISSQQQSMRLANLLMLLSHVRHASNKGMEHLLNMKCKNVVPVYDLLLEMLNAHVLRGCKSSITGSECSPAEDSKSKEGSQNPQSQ
Sequence of GAL4 Transcription Factor (Internal Marker), GAL4 (gene 855828) (P04386 whole entry, looked up, the tested form may be a part): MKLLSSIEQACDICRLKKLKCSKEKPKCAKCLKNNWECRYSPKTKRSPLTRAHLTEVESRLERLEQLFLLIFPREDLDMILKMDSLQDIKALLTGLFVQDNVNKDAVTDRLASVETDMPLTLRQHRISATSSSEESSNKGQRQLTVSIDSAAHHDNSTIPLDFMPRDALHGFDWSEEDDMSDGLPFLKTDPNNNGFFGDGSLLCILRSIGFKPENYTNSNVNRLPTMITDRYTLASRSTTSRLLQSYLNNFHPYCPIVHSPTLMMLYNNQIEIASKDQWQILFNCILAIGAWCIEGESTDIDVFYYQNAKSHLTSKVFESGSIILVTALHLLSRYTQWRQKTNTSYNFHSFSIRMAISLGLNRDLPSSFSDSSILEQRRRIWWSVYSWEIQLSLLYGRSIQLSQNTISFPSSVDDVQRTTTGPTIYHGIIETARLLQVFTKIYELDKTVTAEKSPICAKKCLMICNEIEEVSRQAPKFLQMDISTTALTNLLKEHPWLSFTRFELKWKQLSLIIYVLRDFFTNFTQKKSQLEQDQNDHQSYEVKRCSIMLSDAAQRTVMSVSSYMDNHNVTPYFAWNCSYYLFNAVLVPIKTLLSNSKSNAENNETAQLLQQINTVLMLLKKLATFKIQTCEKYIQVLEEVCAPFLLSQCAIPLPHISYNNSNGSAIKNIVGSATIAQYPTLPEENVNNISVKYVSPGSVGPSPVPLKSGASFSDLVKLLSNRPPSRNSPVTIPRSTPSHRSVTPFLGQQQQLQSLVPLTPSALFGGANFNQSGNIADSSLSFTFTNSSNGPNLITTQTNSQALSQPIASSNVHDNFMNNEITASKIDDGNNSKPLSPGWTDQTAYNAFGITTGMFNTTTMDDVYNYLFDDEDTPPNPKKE
Sequence of zebrafish Estrogen Receptor (ER1), esr1 (gene 259252) (P57717 whole entry, looked up, the tested form may be a part): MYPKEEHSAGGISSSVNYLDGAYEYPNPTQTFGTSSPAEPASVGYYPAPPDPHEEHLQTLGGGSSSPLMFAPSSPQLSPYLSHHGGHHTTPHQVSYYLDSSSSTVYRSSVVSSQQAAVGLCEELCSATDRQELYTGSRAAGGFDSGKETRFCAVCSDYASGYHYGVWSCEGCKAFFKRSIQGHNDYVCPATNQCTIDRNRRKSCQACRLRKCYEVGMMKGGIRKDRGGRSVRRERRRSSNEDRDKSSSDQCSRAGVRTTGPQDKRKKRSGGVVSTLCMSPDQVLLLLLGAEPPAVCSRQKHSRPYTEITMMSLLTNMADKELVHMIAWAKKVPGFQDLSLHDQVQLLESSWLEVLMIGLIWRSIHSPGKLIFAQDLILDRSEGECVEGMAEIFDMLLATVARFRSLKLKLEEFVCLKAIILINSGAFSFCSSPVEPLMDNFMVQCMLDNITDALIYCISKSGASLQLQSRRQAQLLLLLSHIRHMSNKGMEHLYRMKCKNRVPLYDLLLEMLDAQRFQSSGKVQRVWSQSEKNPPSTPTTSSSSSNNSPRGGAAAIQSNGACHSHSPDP

Broadly, the AC50 is the concentration giving half of the maximal activity seen. On to `CCN(CC)C(=S)SSC(=S)N(CC)CC`, for which the call in assay [1], in assay [2], in assay [3] and in [5] was inactive. Moreover, the AC50 in assay [4] was 30.8 µM (active).

Take `CC(C)C(=O)Nc1ccc([N+](=O)[O-])c(C(F)(F)F)c1`: the results for the AC50 in assay [1], in assay [2] and in [3] were 18.3 µM (active), 100 µM (active) and 40.2 µM (active), respectively. Moreover, the result in assay [4], in assay [5], in assay [6], in assay [7] and in assay [8] was inactive.

In the case of `C=CCc1cc(S(=O)(=O)c2ccc(O)c(CC=C)c2)ccc1O`, the outcome in [2], in assay [3], in assay [5], in assay [7], in assay [9] and in assay [10] was inactive. For the same compound, the AC50 in assay [4] was 160 µM (active); in assay [6], 8.75 µM (active).
